Here are results for 89 sequences from the supplement of paper PMC11417369.

Over roughly 25,000 sequences, “ln(normalized median fluorescence intensity)” has its median near 7.1; the highest 2% begin near 10. This excerpt belongs to a sample that is enriched for the highest values.

The assay relates to PfSIP2 AP2 domain 1 (GST-tagged). The assay is described as follows: gcPBM binding intensity (ln(normalized median fluorescence intensity)); higher = stronger DNA binding. The essentials:
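Binding intensity values are the highest Masliner-normalised natural-log median intensity among replicate spots of either probe orientation. The binding step lasted 1 h in 1× PBS with 1% milk, 0.2 mg/ml BSA, 0.5% salmon testes DNA and 0.03% Triton X-100, using GST-tagged P. falciparum DNA-binding domains expressed in E. coli on an Agilent 4 × 180k array of primer-extended double-stranded 36-bp intergenic genomic probes plus negative controls. Alexa488 anti-GST antibody and a 488 nm scan detected bound protein.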
For “ATATATTCCATAAAGGTGCTGTTAACGTGTCAACGT [GTGCAC_site9402]”, the “gcPBM binding intensity (ln)” value amounted to 7.84.
The result for “ATTATTTTGTTTATTACATGCAGGTGTATATTACAG [TGCATGCA_site723]” reads 7.2; that for TTACACATGTATTTGGTGCATGTTGTTAACAAAATA, 9.57.
In the case of “GTGATGGTACAATATACACACTTAAAAAAAAAAAAT [CACACA_site5360]”, the “gcPBM binding intensity (ln)” value worked out at 7.17.
The result for “CACATATATATGTGTGCATGTTGTATTATATATTTA [TGCATGCA_site632]” reads 8.48; that for “ATATATTTGATAAGAGTGCACAAATACATACATACA [GTGCAC_site9704]”, 10.6.
The same measure for “TATCTTCATATATGGTGTACAGATTTTTTTTTTTTT [XGTACX_site5545]”: 7.26.
Regarding TAATATAATATATAGGTGCAATATTAACAAAAATTT, the “gcPBM binding intensity (ln)” value worked out at 9.61.
The result for “TATATTACAAAAAGTACACACATAAATAAATACATA [CACACA_site975]” reads 7.17; that for “TATACAATATAAAATACACACGCACCCAAAAAAAAA [CACACA_site9174]”, 10.4.
The result for “AAGTAGTGTTAATACTGTACTTATATTTTTTATTAT [XGTACX_site8264]” reads 6.92; that for “TAAAAGTATTCCTTTTGTACATATAATGAAAACAAT [XGTACX_site2069]”, 6.8; that for “AAATTATATTATTGAACACACGTTTGGTAATGTTTT [CACACA_site5469]”, 6.78.
The result for “CTATAAATATTTTATTGTACACACTTTTTATGAATG [XGTACX_site6711]” reads 7.22.
“ATAATAAAAAAAAATGCACACATATATATATATATA [CACACA_site8766]”: the “gcPBM binding intensity (ln)” value stood at 9.29.
The result for “TTTTGTTACTTTTATGTGCACTTATAAAACGAACTA [GTGCAC_site9551]” reads 10.3; that for “TTAAAATGAAGAAGTGCACACATATATATATTTATA [CACACA_site8063]”, 10.4; that for “AGATATTATAATTAATGTACAAAAAGAAAAAATAGA [XGTACX_site8964]”, 7.04.
The same measure for “CCTTTCACATATAATACATGCATTATTATATATGAA [TGCATGCA_site287]”: 7.51; for “ATATAAAAATACAGGTGTACATTTTTTCATATTTAT [XGTACX_site6959]”: 7.18.
The same measure for “TAAAAATAAATAAATACATGCACCAAAAATAAATTT [TGCATGCA_site801]”: 10.2.
As for “TATAAGAGGATATATACACACAAAAATATGTACAGT [CACACA_site6885]”, the “gcPBM binding intensity (ln)” value is 7.07.
The same measure for “TTATTTTTATATTTCACACACATATACTTTTACATA [CACACA_site4097]”: 7.28; for “TTTTTCCTATTTTTAGTGCACATATAAATAAATAAA [GTGCAC_site9821]”: 10.7; for “AAACAAAAAAGAAACACACACTAATTAAATTTTCTT [CACACA_site4746]”: 6.74.
The result for “ATATATATATATAGTGCACACTTAAGAATATAAAGA [CACACA_site4771]” reads 10.2.
As for “ACACATACACATTAGGTGCATATATTTCAATATTAC [GTGCAC_site9423]”, the “gcPBM binding intensity (ln)” value was found to be 10.3.
The same measure for “AAAAAAAAAAAAAGAACACACACAGTGCACATTCGG [CACACA_site8163]”: 10.6; for “TAAAAAAAAACATGTGCACACGTTTTATCTACATAA [CACACA_site2336]”: 8.79.
The same measure for “AACAAAGAAAATACATGTACAAAAAATATTAACGAA [XGTACX_site287]”: 7.22; for “TTTTCAATATATTAATGTACGAATACGCAAATAAGA [XGTACX_site1613]”: 7.23; for “TTTATATTTAAATATATATGAGAAAACACAAAATAT [TGCATGCA_negctrl_site211]”: 7.34.
With “TTTTAAAAAAATAAAAAATAATAAAAAAAATAAAAA [CACACA_negctrl_site1693]”, the “gcPBM binding intensity (ln)” value was found to be 6.76.
On to “TATATCTTAATATTTACACACATGCGCACCCATAAA [CACACA_site5349]”, for which the “gcPBM binding intensity (ln)” value was 12.
The same measure for “TTGCACTCGTAAAAAGCACACATATAAAAACATTTA [CACACA_site7997]”: 8.15; for “ATATAAATTGGCAATAGTACATAAAGGCATAGAAAG [XGTACX_site2674]”: 7.31; for “AATATAAAAAGGCACACACACAAAAAAAAAAAAAAA [CACACA_site896]”: 7.13.
The same measure for “TTAATAGGTCGAAGTAGTACATAAAAATATATATAT [XGTACX_site5960]”: 8.1; for “AATAATGAATTGAAATGTACATATTTTTATTAATAC [XGTACX_site8899]”: 7.15.
The result for “ATATGTATAAATATAAATATATATATATATATATAT [CACACA_negctrl_site705]” reads 9.63; that for “GTGTTAATTTTAAATTGTACAAAATTTATATGATTT [XGTACX_site348]”, 7.19; that for “CATATAAATAGACACACACACACATATAAATAAATA [CACACA_site7156]”, 7.23.
In the case of “AATATATTTTTTTTTTGTACATATTGTAAAATAATA [XGTACX_site6805]”, the “gcPBM binding intensity (ln)” value stood at 6.99.
Turning to TTATATAATTTAATAGTGCAATTATATTAATTTTTC, the “gcPBM binding intensity (ln)” value amounted to 7.73.
The same measure for “GGGTTTTTTATTAATACATGCATGGAAACGCACTAT [TGCATGCA_site1000]”: 10.3; for “CAATAGTTCTTATGGGTGCAAACCACATATATATAA [GTGCAC_site9606]”: 11.3; for “GTTATAAATAAATACACACATACAAAAATATGACGT [CACACA_site1154]”: 6.94.
The result for “ATTATATAATAATGCATGCACCTTATTTTCATTTCA [GTGCAC_site9922]” reads 10.7.
As to “TTATCATATCATGGAAGTACAAATAAAATATATAAC [XGTACX_site1608]”, the “gcPBM binding intensity (ln)” value was found to be 7.24.
The same measure for “AACAAATATATTAACACACAAACATATAAACCAATG [CACACA_site3970]”: 7.19; for “TAAAAGAAATAAGGTGCACACATATACATATATATA [CACACA_site8037]”: 11.8; for “ATATATATATATAAAGTGCAAAAATGAAAGTAAGAC [GTGCAC_site9850]”: 9.25.
The same measure for “GACATATAAATATACACACATACGTAAGTATATTAA [CACACA_site1790]”: 6.91.
The result for “ATATTTATTTGTTAGTGTACATACATATATATATAT [XGTACX_site1347]” reads 9.24.
In the case of “AAGGATTACAAAAAAAGTACAAATGGATTTTTTCCC [XGTACX_site8905]”, the “gcPBM binding intensity (ln)” value came to 6.84.
As to “TATATATATATATATATATATATGTATGTGCATTTA [TGCATGCA_negctrl_site53]”, the “gcPBM binding intensity (ln)” value came to 9.08.
The result for “TTTTTATTTTTTCAGTGTACATTTAAATTATCTTAT [XGTACX_site3905]” reads 6.98; that for “TAAAAGAAATAATATACACACATATATAAAAATAAA [CACACA_site1329]”, 6.86.
Take “ATAAATAATAAAAAATGTACACATATAAATATAAAG [XGTACX_site727]”: the “gcPBM binding intensity (ln)” value stood at 7.11.
Consider “ATTTAAAAAAGAAAGGTGCATTTCAATAATGTAAAA [GTGCAC_site9585]”, for which the “gcPBM binding intensity (ln)” value was found to be 11.
The result for “CATAAAAATGGATACACACACATAATATATATATAT [CACACA_site3619]” reads 9.01; that for “TTTTAAAAACGGCATGCATGTAATACATGGAAGGAA [TGCATGCA_site480]”, 7.46; that for “AAAAAAAAAAAAAAAGTGCACAGTCGTTTTAAAAAA [GTGCAC_site9848]”, 10.7.
The same measure for “ATCTTATATCGTAGAGATTTTTTTTTTTTTTCATTT [XGTACX_negctrl_site140]”: 6.7; for “TTTGTTTTTCATAGTGCACACATAACCAAAAATAGT [CACACA_site9030]”: 10.5.
The same measure for “AATTAAAAAATTATCACACATATATATATATATATA [CACACA_site5789]”: 9.53; for “TTGATTACACTGAAGTGTACATATATATATATATAT [XGTACX_site3532]”: 9.07.
As to “TATTTATATGTATATACATGCACATATATATGAAAC [TGCATGCA_site1005]”, the “gcPBM binding intensity (ln)” value is 7.7.
The same measure for CATTTTATTTTCTTTGTGCACAAAAATATTTTTTCT: 8.78; for “TTTAAATACAGACATACACACATACACGCACATATA [CACACA_site6400]”: 7.17; for “TCCATCCACATATATGTACACACATATATATATATA [CACACA_site8970]”: 9.43.
The result for “ATATAGTATTAATTTGCATGTCATGTATTAGGTCGA [TGCATGCA_site540]” reads 6.73; that for “GGCGTATGTGTATATACACACCCACGTATATAAATA [CACACA_site7489]”, 7.08; that for “TATATATATATATTCACACATAAAAATAAAATAAAA [CACACA_site4774]”, 8.88.
The result for “CATTATAAAAAATAAAAAAGAAATAATTGTATATGC [CACACA_negctrl_site478]” reads 7.
For “TAAGAAATTGAGCGCACACATACATCTGTGGGATGG [CACACA_site1548]”, the “gcPBM binding intensity (ln)” value is 6.71.
The result for “TTTCATAACAAAAAAGTGCAAAATAGCACGAACATT [GTGCAC_site9703]” reads 8.82.
“TATATGAAGTACACAATACACACTAATTATATATAA [CACACA_site2608]”: the “gcPBM binding intensity (ln)” value came to 7.12.
The same measure for “TTTATAATTTATATCACACACATATATATATAGTAA [CACACA_site8]”: 7.05.
The result for “TATATATATATGTGCACACATAAAGATATTATTTTT [CACACA_site3733]” reads 9.51; that for “ATTATAAATATCAGTGCACACATTTCTACGCAAAGT [CACACA_site4420]”, 10.4.
The result for “AAAAAAAAAAAAAAAAAAAAAAAAATATATAATTTA [CACACA_negctrl_site583]” reads 8.71; that for “AGGAATATAAAGTGCACACATAATTTGGGGGCAAAA [CACACA_site258]”, 11.7; that for “AAAATGTATATTGGCGCATGTAAACAAATACTATAC [TGCATGCA_site385]”, 7.13.
On to “ATAAATAAATTTATACGTACACATAATATATATATA [XGTACX_site4634]”, for which the “gcPBM binding intensity (ln)” value was determined as 8.89.
The result for “AATTCATTTTACCCATGTACACAATTATATTTTATA [XGTACX_site4127]” reads 7.23; that for “ATATATATATTTATAGTGCATTTATATTAAAATATC [GTGCAC_site9818]”, 8.92.
The same measure for TTTTTGTTATTTTTAGTGCACATTTAAGGGTGTATT: 10.4; for “AAAAAAAAAAAAAACACACAGAACAATATATAAATA [CACACA_site982]”: 7.11.
